This note sets out measurements from paper PMC7826789 (International Journal of Molecular Sciences, 2021).

Test systems include ABL1-nonphosphorylated; ABL1-phosphorylated; ABL2; ACVR1B; ACVR1; ACVR2A; ACVR2B; ACVRL1; ADCK4; AKT1; AKT2; AKT3; ALK(C1156Y); ALK(L1196M); ALK.
Holding throughout (details): Compound Concentration (nM):1000
The subject of assay [1] is ABL1(Q252H)-phosphorylated.
Assay [2] relates to ABL1(T315I)-nonphosphorylated.
In assay [3] the test system is ABL1(T315I)-phosphorylated.
Assay [4] has as its system ABL1(Y253F)-phosphorylated.
The next assay relates to T1, ADCK3.
T1 construct: gene CABC1
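Further: KINOMEscan scanMAX binding as percent activity remaining versus control; lower means stronger binding.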

For `CCS(=O)(=O)c1ccc(OC)c(Nc2ncc(-c3cccc(OC)c3)o2)c1` [GW580509X], the “Percent Control” value is recorded as 3.2% in assay [1]; 100% in assay [2]; 97% in assay [3]; 8% in [4]; 16% in the assay with ABL1-nonphosphorylated; 9.4% in the assay on ABL1-phosphorylated. Further, the “Percent Control” value in the assay with ABL2 is given as 26%; in the assay with ACVR1B, 100%; in the assay with ACVR1, 27%; with ACVR2A, 100%; in the assay with ACVR2B, 100%; in the assay on ACVRL1 it was 50%. The “Percent Control” value in the assay with ADCK3 is 100%; in the assay on ADCK4 it was 100%; in the assay on AKT1, 100%; with AKT2, 100%; with AKT3, 100%; in the assay on ALK(C1156Y), 87%. The “Percent Control” value in the assay on ALK(L1196M) and in the assay with ALK was 100% throughout.

For `CC1=C(C(=O)Nc2ccc3[nH]ncc3c2)C(c2ccc(Cl)c(Cl)c2)CC(=O)N1` (centres unmarked) [GSK299115A], the “Percent Control” value in assay [1] is 100%; in assay [2] it was 83%; in [3] it was 90%; in [4] it was 97%; with ABL1-nonphosphorylated, 74%; with ABL1-phosphorylated it was 94%. Besides, the “Percent Control” value in the assay with ABL2 amounted to 83%; in the assay on ACVR1B, 100%; with ACVR1 it was 95%; in the assay with ACVR2A, 80%; in the assay with ACVR2B, 69%; in the assay with ACVRL1 it was 100%. Further, the “Percent Control” value with ADCK3 is 99%; in the assay on ADCK4, 92%; in the assay on AKT1 it was 100%; with AKT2, 100%; with AKT3, 100%; in the assay with ALK(C1156Y) it was 100%. The “Percent Control” value with ALK(L1196M) was found to be 100%; in the assay on ALK, 77%.

On to `CCc1ccc(Oc2nccc(-c3c(-c4ccc(F)cc4)ncn3C3CCNCC3)n2)cc1` [SB-242719], for which the “Percent Control” value amounted to 79% in assay [1]; 93% in assay [2]; 100% in assay [3]; 71% in assay [4]; 74% in the assay with ABL1-nonphosphorylated; 62% with ABL1-phosphorylated. Also, the “Percent Control” value turned out to be 100% with ABL2; 83% in the assay on ACVR1B; 78% with ACVR1; 100% in the assay with ACVR2A; 100% in the assay with ACVR2B; 97% in the assay on ACVRL1. Moreover, the “Percent Control” value in the assay with ADCK3 was 100%; in the assay with ADCK4 it was 100%; with AKT1, 88%; in the assay with AKT2, 100%; with AKT3 it was 100%; in the assay on ALK(C1156Y) it was 100%. The “Percent Control” value with ALK(L1196M) amounted to 98%; in the assay with ALK it was 96%.

Consider `Cl.c1ccc(Cc2nc3ccc(Nc4ncnc5ccccc45)cc3[nH]2)cc1` [GR269666A], for which the “Percent Control” value in [1] is 100%; in [2], 100%; in assay [3] it was 100%; in assay [4], 100%; with ABL1-nonphosphorylated, 96%; in the assay with ABL1-phosphorylated, 100%. The “Percent Control” value in the assay on ABL2 stood at 100%; in the assay on ACVR1B, 100%; with ACVR1 it was 100%; with ACVR2A, 100%; in the assay with ACVR2B, 100%; in the assay on ACVRL1, 89%. Besides, the “Percent Control” value in the assay with ADCK3 is 100%; in the assay on ADCK4, 100%; with AKT1, 93%; in the assay on AKT2, 100%; in the assay with AKT3 it was 100%; in the assay with ALK(C1156Y) it was 95%. Also, the entries for the “Percent Control” value in the assay on ALK(L1196M) and with ALK were 100% and 99%, respectively.

Regarding `COC(=O)Nc1nc2ccc(Oc3ccc(NC(=O)Nc4cc(C(F)(F)F)ccc4F)cc3)cc2s1.Cl` [GW693917A], the “Percent Control” value is recorded as 32% in [1]; 5.1% in [2]; 6.7% in assay [3]; 15% in assay [4]; 3.1% with ABL1-nonphosphorylated; 13% with ABL1-phosphorylated. In addition, the “Percent Control” value in the assay on ABL2 worked out at 2.6%; in the assay with ACVR1B it was 100%; in the assay on ACVR1, 89%; in the assay on ACVR2A it was 100%; in the assay on ACVR2B, 100%; with ACVRL1, 65%. For the same molecule, the “Percent Control” value is 100% in the assay with ADCK3; 75% with ADCK4; 84% in the assay on AKT1; 100% in the assay on AKT2; 100% in the assay on AKT3; 89% in the assay with ALK(C1156Y). Further, the “Percent Control” value was determined as 87% in the assay with ALK(L1196M) and 100% in the assay on ALK.

On to `NS(=O)(=O)c1ccc(N/N=C2\C(=O)Nc3ccc(C(=O)NCc4ccncc4)cc32)cc1` [GW300657X], for which the “Percent Control” value came out at 72% in assay [1]; 97% in [2]; 98% in assay [3]; 82% in [4]; 79% in the assay on ABL1-nonphosphorylated; 77% in the assay with ABL1-phosphorylated. The “Percent Control” value in the assay on ABL2, in the assay with ACVR1B, in the assay with ACVR1, in the assay on ACVR2A, in the assay with ACVR2B and in the assay on ACVRL1 was 100% throughout. Besides, the “Percent Control” value in the assay on ADCK3 is 87%; with ADCK4, 100%; with AKT1, 82%; in the assay with AKT2, 100%; in the assay on AKT3, 100%; in the assay with ALK(C1156Y), 83%. Further, the figures for the “Percent Control” value in the assay on ALK(L1196M) and in the assay with ALK were 82% and 77%, respectively.

As for `COc1cc(N2CCN(C(C)C)CC2)ccc1Nc1nc(Nc2ccc(F)cc2C(=O)NC[C@@H](O)CO)c2cc[nH]c2n1` [GSK1392956A], the “Percent Control” value (in assay [1]; in assay [2]; in assay [3]; in [4]; in the assay on ABL1-nonphosphorylated; in the assay with ABL1-phosphorylated) was 100% each time. In addition, the “Percent Control” value in the assay on ABL2 stood at 100%; in the assay with ACVR1B, 100%; with ACVR1 it was 100%; in the assay with ACVR2A it was 100%; in the assay with ACVR2B, 100%; with ACVRL1 it was 86%. Moreover, the “Percent Control” value with ADCK3 was 94%; with ADCK4 it was 100%; with AKT1 it was 83%; in the assay on AKT2, 100%; in the assay on AKT3, 100%; with ALK(C1156Y), 0.1%. Also, the “Percent Control” value with ALK(L1196M) is 1.1%; with ALK, 0.2%.

`C/C(Nc1ccc(S(N)(=O)=O)cc1)=C1/C(=O)Nc2ccccc21` [GW335962X]: the “Percent Control” value in assay [1] is given as 96%; in assay [2], 100%; in [3], 86%; in assay [4], 89%; in the assay with ABL1-nonphosphorylated, 88%; with ABL1-phosphorylated, 82%. The “Percent Control” value was found to be 100% with ABL2; 100% in the assay with ACVR1B; 100% with ACVR1; 100% in the assay with ACVR2A; 100% in the assay with ACVR2B; 78% with ACVRL1. Further, the “Percent Control” value in the assay with ADCK3 is 100%; with ADCK4 it was 100%; with AKT1 it was 81%; in the assay with AKT2 it was 94%; in the assay on AKT3, 88%; in the assay with ALK(C1156Y) it was 54%. Further, the “Percent Control” value in the assay with ALK(L1196M) was determined as 60%; with ALK it was 54%.

On to `O=C1Nc2ccc(C(=O)c3ccco3)cc2C1=Cc1cc(Cl)c(O)c(Cl)c1` [GW406108X], for which the “Percent Control” value was determined as 88% in assay [1]; 96% in assay [2]; 78% in assay [3]; 83% in assay [4]; 87% in the assay with ABL1-nonphosphorylated; 76% in the assay on ABL1-phosphorylated. Further, the “Percent Control” value in the assay on ABL2 is recorded as 100%; in the assay on ACVR1B, 100%; in the assay on ACVR1 it was 89%; in the assay on ACVR2A, 92%; in the assay on ACVR2B, 86%; in the assay on ACVRL1, 100%. Moreover, the “Percent Control” value in the assay with ADCK3 was 90%; with ADCK4, 99%; with AKT1, 100%; in the assay on AKT2, 100%; with AKT3 it was 100%; in the assay with ALK(C1156Y), 76%. For the same molecule, the figures for the “Percent Control” value in the assay with ALK(L1196M) and in the assay with ALK were 86% and 89%, respectively.

In the case of `Nc1ncnc2occ(-c3ccc(NC(=O)Nc4cc(C(F)(F)F)ccc4F)cc3)c12` [GW770249X], the “Percent Control” value was 92% in assay [1]; 0% in assay [2]; 9.1% in assay [3]; 72% in assay [4]; 0.7% with ABL1-nonphosphorylated; 56% in the assay with ABL1-phosphorylated. The “Percent Control” value with ABL2 is 41%; with ACVR1B it was 100%; with ACVR1, 100%; in the assay with ACVR2A it was 100%; in the assay on ACVR2B, 100%; in the assay with ACVRL1 it was 100%. In addition, the “Percent Control” value is 100% in the assay on ADCK3; 100% in the assay with ADCK4; 100% in the assay on AKT1; 100% in the assay with AKT2; 100% with AKT3; 41% with ALK(C1156Y). Moreover, the “Percent Control” value with ALK(L1196M) is reported as 74%; in the assay on ALK, 36%.
